Common to all, as to assay: NCI-60 one-dose screen, 48 h (100 = growth as untreated, 0 = no growth, -100 = all killed)
One assay deals with SR leukemia. The note with it: 10 µM unless noted.
The next assay concerns RPMI-8226 leukemia. To be noted: 10 µM unless noted.
For the next assay, the system named is OVCAR-5 ovarian. The note with it: 10 µM unless noted.
A further assay deals with OVCAR-4 ovarian. The note with it: 10 µM unless noted.
The subject of the next assay is SK-OV-3 ovarian. To be noted: 10 µM unless noted.
Another assay concerns IGROV1 ovarian. The note with it: 10 µM unless noted.
The next assay deals with OVCAR-3 ovarian. The note with it: 10 µM unless noted.
Another assay relates to HS 578T breast. To be noted: 10 µM unless noted.
For a further assay, the system named is NCI/ADR-RES ovarian. The note with it: 10 µM unless noted.
The next assay concerns T-47D breast. To be noted: 10 µM unless noted.
Another assay has as its system BT-549 breast. The note with it: 10 µM unless noted.
The next assay deals with MDA-MB-435 melanoma. The note with it: 10 µM unless noted.
For the next assay, the system named is SW-620 colon. To be noted: 10 µM unless noted.
Another assay has as its system MCF7 breast. To be noted: 10 µM.
The subject of the next assay is HCT-116 colon. The note with it: 10 µM unless noted.
The next assay relates to HCC-2998 colon. To be noted: 10 µM unless noted.
For a further assay, the system named is KM12 colon. To be noted: 10 µM unless noted.
The subject of the next assay is OVCAR-8 ovarian. The note with it: 10 µM.

The structures appear in SMILES notation. Values joined by “and” are separate entries in the source; they are usually repeats but may differ in a detail not shown here. Equal values may be shown once. Compounds without any hit were thinned out: in the full panel of roughly 83,000, 20% have a hit.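 Activity criterion: percent growth below 10, measured after cells in 96-well plates were exposed to a single compound concentration for 48 hours.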 Active and inactive are the calls of the source.

As for `C[C@H]1CCC/C=C/[C@@H]2C[C@H](O)C[C@H]2[C@H](O)/C=C/C(=O)O1`, the growth in the assay with SR leukemia was -6.07% (active); with RPMI-8226 leukemia, -17.9% (active); in the assay on OVCAR-5 ovarian, 32.1% (inactive); with OVCAR-4 ovarian, -30.5% (active); in the assay with SK-OV-3 ovarian, 35.9% (inactive); in the assay on IGROV1 ovarian, -54.8% (active). The growth in the assay on OVCAR-3 ovarian was -37.4% (active); in the assay with HS 578T breast, 57.9% (inactive); in the assay with NCI/ADR-RES ovarian, 7.27% (active); in the assay with T-47D breast, -26.1% (active); with BT-549 breast it was 2.5% (active); with MDA-MB-435 melanoma, 0.489% (active). In addition, the growth is -20.4% (active) in the assay on SW-620 colon; -11.9% (active) in the assay with MCF7 breast; -70.8% (active) in the assay on HCT-116 colon; -49.5% (active) in the assay on HCC-2998 colon; -59.8% (active) in the assay on KM12 colon.
With `CN1CCN(c2ccc([N+](=O)[O-])c3no[n+]([O-])c23)CC1`, the growth is -36.6% (active) with RPMI-8226 leukemia; -92.7% (active) in the assay with OVCAR-8 ovarian; -15.2% (active) in the assay with OVCAR-5 ovarian; -91.8% (active) in the assay on OVCAR-4 ovarian; -97.9% (active) in the assay with SK-OV-3 ovarian; -71.5% (active) in the assay on IGROV1 ovarian. The growth was -88.8% (active) with OVCAR-3 ovarian; -12% (active) with HS 578T breast; -33.1% (active) with NCI/ADR-RES ovarian; -56.5% (active) in the assay on T-47D breast; -64.6% (active) in the assay on BT-549 breast; -82.2% (active) in the assay on MDA-MB-435 melanoma. Further, the growth in the assay with SW-620 colon was -70.9% (active); with MCF7 breast it was -49.3% (active); with HCT-116 colon it was -66.5% (active); in the assay with KM12 colon, -82.8% (active).
On to `CC[n+]1c(-c2ccccc2)c2cc(N)ccc2c2ccc(N)cc21`, for which the growth in the assay on RPMI-8226 leukemia is 7.63% (active); in the assay on OVCAR-8 ovarian, 18.6% (inactive); with OVCAR-5 ovarian it was 49.4% (inactive); with OVCAR-4 ovarian, 11.6% (inactive); in the assay with SK-OV-3 ovarian, 47.3% (inactive); with IGROV1 ovarian, 9.12% (active). In addition, the growth is -0.305% (active) with OVCAR-3 ovarian; 3.75% (active) with HS 578T breast; 87.6% (inactive) in the assay with NCI/ADR-RES ovarian; 11.2% (inactive) in the assay with T-47D breast; -35.7% (active) in the assay with BT-549 breast; -36% (active) in the assay on MDA-MB-435 melanoma. For the same compound, the growth with SW-620 colon was 17.9% (inactive); in the assay on HCT-116 colon, 13.8% (inactive); in the assay with HCC-2998 colon, 6.95% (active); in the assay on KM12 colon, 7.69% (active).
Consider `CC[C@@]1(O)C[C@H](OC2CC(N(C)C)C(OC3CC(O)C(OC4CCC(=O)C(C)O4)C(C)O3)C(C)O2)c2c(cc3c(c2O)C(=O)c2c(O)ccc(O)c2C3=O)[C@H]1C(=O)OC` (stereo partly drawn), for which the growth with SR leukemia is 1.06% (active); with RPMI-8226 leukemia, -33.9% (active); in the assay on OVCAR-5 ovarian it was 1.64% (active); in the assay on OVCAR-4 ovarian, -36.5% (active); in the assay with SK-OV-3 ovarian it was 33.1% (inactive); with IGROV1 ovarian it was -49.2% (active). Besides, the growth in the assay on OVCAR-3 ovarian is 0.51% (active); in the assay with HS 578T breast, 9.34% (active); in the assay on NCI/ADR-RES ovarian, 11% (inactive); in the assay with T-47D breast, 18% (inactive); in the assay on BT-549 breast, -4.5% (active); in the assay with MDA-MB-435 melanoma it was -2.5% (active). The growth in the assay with SW-620 colon was -1.19% (active); in the assay on MCF7 breast, 0.371% (active); with HCT-116 colon, -58.7% (active); in the assay with HCC-2998 colon, -77.5% (active); with KM12 colon, -14.9% (active).
With `CC1=C(CO)C2=C(C)C3(CC3)[C@@](C)(O)C(=O)C2=C1`, the growth in the assay on SR leukemia was 21.4% (inactive); with RPMI-8226 leukemia, 80.2% (inactive); in the assay with OVCAR-5 ovarian, 14.3% (inactive); in the assay with SK-OV-3 ovarian it was 16.3% (inactive); in the assay on OVCAR-3 ovarian, -1.49% (active); in the assay with HS 578T breast it was 8.86% (active). Besides, the growth in the assay on NCI/ADR-RES ovarian is 3.84% (active); in the assay on T-47D breast, 7.12% (active); in the assay on BT-549 breast, -55.8% (active); in the assay on MDA-MB-435 melanoma, 10.7% (inactive); in the assay on SW-620 colon it was 26.3% (inactive); in the assay on MCF7 breast, 8.34% (active). Besides, the growth is 2.68% (active) in the assay on HCT-116 colon, -76.7% (active) in the assay with HCC-2998 colon and 12.4% (inactive) in the assay on KM12 colon.
With `CCCCCCCCCCCC1CCCC(C)N1` (stereo not drawn), the growth in the assay with SR leukemia is -28% (active); in the assay with RPMI-8226 leukemia, -34.7% (active); with OVCAR-8 ovarian it was 67.3% (inactive); in the assay with OVCAR-5 ovarian it was 88.8% (inactive); with OVCAR-4 ovarian, 85.5% (inactive); in the assay with SK-OV-3 ovarian, 121% (inactive). In addition, the growth in the assay with IGROV1 ovarian was -40.3% (active); in the assay on OVCAR-3 ovarian, 90.9% (inactive); in the assay with HS 578T breast, 64.5% (inactive); in the assay with NCI/ADR-RES ovarian, 82.7% (inactive); with T-47D breast, 102% (inactive); with MDA-MB-435 melanoma, 71.8% (inactive). For the same compound, the growth is 49.4% (inactive) in the assay on SW-620 colon; 44.1% (inactive) in the assay with MCF7 breast; 65% (inactive) with HCT-116 colon; -72.4% (active) with HCC-2998 colon; 44% (inactive) with KM12 colon.
As for `CO[C@H](/C(C)=C/C=C/C(C)=C/c1coc(C)n1)[C@H](C)[C@H]1C[C@@H](O)[C@@]2(C)O[C@H]2/C=C/[C@@H](C)[C@@H]2C[C@@H](CC(=O)O2)C[C@H]2O[C@@H]2C(=O)O1`, the growth with SR leukemia was -4.11% (active); with RPMI-8226 leukemia, -14.5% (active); with OVCAR-5 ovarian it was 34.2% (inactive); in the assay with OVCAR-4 ovarian, -6.77% (active); with SK-OV-3 ovarian, 32.3% (inactive); with IGROV1 ovarian it was -35.5% (active). The growth is -36.3% (active) in the assay on OVCAR-3 ovarian; -2.81% (active) in the assay on HS 578T breast; 19% (inactive) with NCI/ADR-RES ovarian; 64% (inactive) in the assay on T-47D breast; 8.66% (active) in the assay with BT-549 breast; -59.2% (active) in the assay on MDA-MB-435 melanoma. Besides, the growth with SW-620 colon is 21.5% (inactive); with MCF7 breast, 14.7% (inactive); in the assay with HCT-116 colon it was 4.48% (active); in the assay on HCC-2998 colon, -25.4% (active); in the assay on KM12 colon it was -17.9% (active).
On to `Oc1cccc2cccnc12`, for which the growth in the assay on SR leukemia is 40.1% (inactive) and 105% (inactive) and 57.7% (inactive); with RPMI-8226 leukemia, 84% (inactive) and 97.1% (inactive); with OVCAR-8 ovarian, 81.9% (inactive) and 101% (inactive) and 105% (inactive); in the assay on OVCAR-5 ovarian, 89.4% (inactive); in the assay on OVCAR-4 ovarian, 60.6% (inactive) and 120% (inactive) and 114% (inactive); with SK-OV-3 ovarian, 107% (inactive) and 97.8% (inactive) and 99.9% (inactive). Further, the growth in the assay on IGROV1 ovarian is 120% (inactive) and 118% (inactive) and 104% (inactive); with OVCAR-3 ovarian it was -6.09% (active) and 105% (inactive) and 104% (inactive); with HS 578T breast, 116% (inactive) and 101% (inactive); with NCI/ADR-RES ovarian, 83% (inactive) and 108% (inactive) and 114% (inactive); with T-47D breast, 29% (inactive) and 95.8% (inactive) and 97.9% (inactive); with BT-549 breast, 106% (inactive) and 113% (inactive) and 101% (inactive). Besides, the growth in the assay with MDA-MB-435 melanoma is 101% (inactive) and 110% (inactive) and 119% (inactive); in the assay with SW-620 colon, 48.2% (inactive) and 100% (inactive) and 103% (inactive); in the assay with MCF7 breast it was 1.86% (active) and 103% (inactive) and 104% (inactive); in the assay with HCT-116 colon, 47.6% (inactive) and 108% (inactive) and 113% (inactive); in the assay with HCC-2998 colon it was 100% (inactive) and 103% (inactive) and 123% (inactive); with KM12 colon, 102% (inactive) and 106% (inactive) and 103% (inactive).

The values are drawn from PubChem BioAssay (NCI).
